High-throughput results as filed in PubChem BioAssay.
USP30 block = inhibitors of human USP30 deubiquitinase. Q70CQ3. inhibition, % at 25 µM. hit rate 5.3% among 47,000. purified USP30, Ub-rhodamine cleavage fluorescence. AID 1645860
Target sequence (Q70CQ3 whole entry, looked up): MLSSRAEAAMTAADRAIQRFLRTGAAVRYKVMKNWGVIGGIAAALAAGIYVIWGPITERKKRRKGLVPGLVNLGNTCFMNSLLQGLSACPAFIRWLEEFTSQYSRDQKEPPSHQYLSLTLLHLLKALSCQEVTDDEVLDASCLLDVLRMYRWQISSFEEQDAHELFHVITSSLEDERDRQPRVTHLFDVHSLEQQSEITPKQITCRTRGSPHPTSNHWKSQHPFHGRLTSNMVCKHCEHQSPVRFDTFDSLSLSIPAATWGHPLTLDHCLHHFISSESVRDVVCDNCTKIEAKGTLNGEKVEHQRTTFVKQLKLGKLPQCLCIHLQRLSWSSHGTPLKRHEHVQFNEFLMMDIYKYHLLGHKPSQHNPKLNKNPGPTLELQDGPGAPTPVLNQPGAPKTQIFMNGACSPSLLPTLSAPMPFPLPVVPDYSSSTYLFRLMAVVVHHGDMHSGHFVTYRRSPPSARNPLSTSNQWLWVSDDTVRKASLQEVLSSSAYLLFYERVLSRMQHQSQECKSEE
USP8 block = inhibitors of human USP8 deubiquitinase; P40818; hit rate 4.2% among 47,000; AID 1645853; inhibition, % at 20 µM; purified USP8, Ub-rhodamine cleavage fluorescence, 30 min
USP17 inh = inhibitors of human USP17 deubiquitinase; hit rate 6.5% among 47,000; purified USP17, Ub-rhodamine cleavage fluorescence, 3 h; A8MUK1; AID 1645855; inhibition, % at 50 µM
USP10 block = human USP10 deubiquitinase inhibition; Q14694; purified USP10, Ub-rhodamine fluorescence, 60 min; inhibition, % at 20 µM; hit rate 1.1% among 47,000
USP28 block = inhibitors of human USP28 deubiquitinase. Q96RU2. purified USP28, Ub-rhodamine cleavage fluorescence, 30 min. inhibition, % at 25 µM. hit rate 3% among 47,000
An asterisk follows results filed as active; . = not tested or not shown. Rows were chosen to be rich in hits. Some 14% of all compounds tested hit in one or more screens of this group. No stated cut-off is given here; in the data, active means inhibition above about 30%; inactive means the rest.

SMILES	USP30 block	USP8 block	USP17 inh	USP10 block	USP28 block
Cn1cc(-c2cnc(N3CCOCC3)nc2)cc1C(=O)N1CCN(c2ccccc2)CC1	-33	-150	0	-5	-4
Cc1ccc(NC(=O)CCS(=O)(=O)c2ccc3c(c2)SC(C)C(=O)N3)c(Br)c1 (centres undefined)	-231	-22	-12	0	-12
COc1ccc(CC(=O)Nc2nc(-c3ccco3)c(-c3ccco3)s2)cc1	-64	73*	65*	-13	32*
CCOc1cccc(-c2cc(C(=O)NCc3cccs3)c3ccccc3n2)c1	-128	-64	-2	15	-17
O=C(c1cnn(Cc2ccccc2)c1)N(Cc1ccccc1)Cc1nc2ccccc2c(=O)[nH]1	.	2	16	2	.
Cc1ccc(NS(=O)(=O)c2cc(-c3[nH]ncc3C(=O)N3CCOCC3)oc2C)cc1F	9	-15	-1	2	1
COc1ccc(N2CCN(C(=O)c3cncc(NS(=O)(=O)c4ccc(F)cc4)c3)CC2)cc1	-9	42*	11	-2	8
COc1ccc(OCC(=O)NCc2ccc(-c3ncncc3-c3cc(C)no3)cc2)cc1	13	1	9	1	5
CCN(CC)c1ncc2c(n1)CCC(C(=O)N1CCCC1)C2 (centres undefined)	12	1	0	-1	45*
Cc1nc2ncccc2c(=O)n1-c1ccc(NC(=O)c2ccc(F)cc2F)cc1	34*	19	16	3	16
CN(C)CCNc1ccn2nc(-c3ccco3)cc2n1	-261	-16	-59	-6	-73
CNC(=O)[C@@H]1C[C@@H]2CN(C(=O)Nc3cccc(C)c3)CCN2[C@@]12C(=O)Nc1ccccc12	0	0	-10	-1	-91
COc1ccc(C(=O)Nc2ccccc2Cc2ccccc2)c(OC)c1	27	19	23	11	19
N#Cc1cccc(NC(=O)Cn2cccc2-c2nc(-c3ccccc3)no2)c1	13	31*	31*	18	17
CCOC(=O)c1cc(C23CC4CC(CC(C4)C2)C3)nc2ccccc12	8	8	7	6	2
CC1CCCCN1C(=O)C1CCC2(CC1)CNC(=O)c1cc(Cl)ccc1O2 (centres undefined)	1	-1	-5	0	-4
Cc1cccc(C(=O)Nc2nnc(Cc3cn(C)c4ccccc34)s2)c1	-62	34*	27	15	9
O=C(NC1CCCCC1)c1nc(-c2ccc3cc[nH]c3c2)no1	-1	15	-4	5	-12
Clc1ccc2[nH]c3c(NCc4ccccc4)ncnc3c2c1	-23	-26	22	-4	2
Cc1ccc(NC(=O)Nc2ccc(C)n(CC(=O)Nc3ccc(C)cc3C)c2=O)cc1	74*	69*	79*	63*	53*
Cc1ccc(C)c(Cn2nnc3c(=O)[nH]c(C4CCN(S(=O)(=O)c5ccc(S(=O)(=O)NC6CCCC6)cc5)CC4)nc32)c1	-1	-18	-8	30	21
CC(=O)c1cc2c(=O)c3c(C(=O)O)c(O)c(O)cc3oc2c(C(C)=O)c1-c1coc2cc(O)c(O)c(C(=O)O)c2c1=O	-87	-63	46*	-3	40*
O=C(NCc1cccc(Cl)c1)c1ccc(-c2nnc(-c3ccccc3)o2)cc1	22	93*	50*	26	3
Cc1cc(C)c(NC(=O)CSc2nnc(Cc3cccc4ccccc34)n2C)c(C)c1	-1	-28	1	-5	5
O=c1c(-c2nc(-c3ccncc3)no2)cccn1Cc1c(F)cccc1Cl	-237	51*	1	-7	-70
SMILES	USP30 block	USP8 block	USP17 inh	USP10 block	USP28 block
Cc1nc(NCc2ccccn2)c2cc(-c3ccccc3)sc2n1	2	30*	74*	-1	-11
C=C1C(=O)C[C@@H]2[C@H]3CC[C@@H](C(=O)O)[C@@]12CC3(C)C	-16	-45	8	-11	3
CCOc1ccc(S(=O)(=O)N(CC(=O)NCc2ccccc2C)c2ccccc2)cc1	26	1	45*	13	15
O=C(C1CCN(c2ncccc2-c2nc(-c3ccccc3)no2)CC1)N1CCOCC1	5	2	2	-1	0
COc1ccc(S(=O)(=O)N(CC(=O)NCc2ccco2)c2ccc(C)cc2)cc1	0	30*	14	0	12
COc1ccc(-n2nnc(C(=O)N3CCC4(CC3)OCCO4)n2)cc1	9	13	12	0	5
COc1ccccc1CNC(=O)c1c(O)c2cnn(-c3cccc(C)c3)c2[nH]c1=O	11	82*	39*	30	76*
CCOC(=O)c1cnc2c(cnn2C)c1NCc1ccc(OC)cc1	0	0	8	1	2
CC(=O)N1C[C@H]2C3(CCN(C(=O)c4cscn4)CC3)CC[C@@]2(C(=O)N(C)C)C1	-22	-91	-16	-8	-5
CCCc1cc(=O)oc2cc(OCC(=O)NCc3ccccn3)ccc12	60*	29	61*	5	17
Cc1sc2ccn(C)c(=O)c2c1C(=O)NC1CCCC1	3	94*	62*	13	28
Cn1c(=O)n(Cc2ccccc2F)c(=O)c2c1nc1n2CCCN1Cc1ccccc1	40*	-12	7	7	22
Cc1ccc(C2=Nc3ccccc3N(CC(=O)Nc3cccc(C)c3C)C(=O)C2)cc1C	34*	43*	36*	12	32*
CCn1nc(C)c(CNC(=O)c2[nH]c3ccc(C)cc3c2NC(=O)c2cccc(C)c2)c1C	88*	12	77*	-2	24
Cc1ccc(-c2nc(Cn3cnc4ccccc4c3=O)cs2)cc1	58*	37*	37*	15	33*
O=c1c2cc(-c3ccccc3)sc2n(Cc2ccc(F)cc2)c(=O)n1-c1ccccc1	11	-9	9	3	-3
O=c1ccnc(Nc2cccc3ccccc23)[nH]1	-14	49*	16	1	-6
Cc1ccc(CNC(=O)CCc2c(C)nn(-c3cc(N4CCOCC4)ncn3)c2C)cc1	-8	-1	-1	-4	0
COc1cccc(-c2cc(C(=O)Nc3cc(C)n(Cc4ccc(Cl)cc4)n3)no2)c1	75*	38*	20	22	13
O=C(NCc1ccc(F)cc1)NC1CCN(c2ccccc2)C1=O (centres undefined)	1	-3	-2	3	0
Cc1cc(C)c(COc2ccc3c(c2C)OC(C)(C)CC3=O)c(C)c1	30*	20	21	8	12
O=C(C1CCCC1)N1CCC(c2nc3c(nnn3Cc3c(Cl)cccc3Cl)c(=O)[nH]2)CC1	44*	4	12	16	27
